Inconclusive results are not listed. A call without a number means that no potency is given here. Active and inactive are the calls of the source. Unless noted, calls follow the shape of the dose curve; as a rule, active = well fitted cell-killing curve with a large enough effect; inconclusive = small, poorly fitted or top-dose-only effect; inactive = flat fitted curve, though single readings scatter.
Biological target: Mitogen-activated protein kinase 10 (Mus musculus) (UniProt Q61831)
Assay: JNK3 AlphaScreen Assay (AID 530; active = well fitted curve in either direction with a large enough effect, not every such curve was filed as active;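 also: kinase came from lysate of stimulated human HepG2 cells; signal reports phosphorylation of biotinylated GST-cJun 1-79 at Ser73 with 10 µM ATP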)
Conditions: JNK3 lysate, c-Jun phosphorylation; series mostly up to 57.1 µM
Summary of the method: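 HepG2 lysate (IL-1b/TNFa pre-activated) + biotin-GST-cJun 1-79 + anti-pSer73 cJun; cpd titration, 15 min RT; ATP 10 uM start; Tris pH 7.6, MgCl2, DTT, vanadate; beads in EDTA buffer; AlphaScreen.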

Compound	Potency
CC(C#N)CCC#N (stereo not drawn)	inactive
Nc1cc(Cl)ccc1Cl	inactive
Nc1cccc(Cl)c1	inactive
ClCc1ccccc1	inactive
CCC/C=N/O	inactive
COc1c(C(C)(C)C)cc([N+](=O)[O-])c(C)c1[N+](=O)[O-]	inactive
O=S(=O)(Cl)c1ccccc1	inactive
C=CCOCC1CO1 (stereo not drawn)	inactive
c1ccoc1	inactive
Clc1ccccc1	inactive
ClC(Cl)(Cl)C(Cl)(Cl)Cl	inactive
CCOC(=O)C1OC1(C)c1ccccc1 (stereo not drawn)	inactive
C/C=C/CC#N	inactive
ClC(Cl)C(Cl)Cl	inactive
C=CCCl	inactive
Oc1c(Cl)cccc1Cl	inactive
Brc1cccc(-c2ccccc2)c1	inactive
C=CCO	inactive
OCCCCO	inactive
Nn1cnnc1	inactive

Compound	Potency
BrCCc1ccccc1	inactive
Cc1ccccc1[N+](=O)[O-]	inactive
CCCCOC(=O)c1ccccc1N	inactive
Clc1cc(Cl)c(Cl)c(Cl)c1	inactive
Cc1ccc(N)c(C)c1	inactive
C1CC2OC2CC1C1CO1 (stereo not drawn)	inactive
CN(C)C(=O)Cl	inactive
CC(=O)NNc1ccccc1	inactive
Cc1ccc(N=C=O)cc1N=C=O	inactive
O=C(Cl)OCc1ccccc1	inactive
C=CC(=O)OC	inactive
CCN(CC)N=O	inactive
OCC(Cl)CCl (stereo not drawn)	inactive
CC(C)CON=O	inactive
CC[N+](=O)[O-]	inactive
CC(C)(Cl)[N+](=O)[O-]	inactive
C[N+](=O)[O-]	inactive
CC(C)OC(=O)Cc1ccccc1	inactive
ClCC(Br)CBr (stereo not drawn)	inactive

System: not listed separately
Assay: Cell Viability - N2a (AID 540);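 also: cells exposed to compound for 40 h at 37 °C; nearly all actives have a fitted effect of over 45% in size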
Conditions: N2a mouse neuroblastoma cell viability; activity change, negative = cytotoxicity: at 92.2 µM (top of the series)
Summary of the method: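 N2a mouse neuroblastoma, 1500 cells/well, 5 hr settle; compound 40 hr, 37 °C; CellTiter-Glo 20 min RT; luminescence; Hill-fit AC50.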

Compound	Potency
CC(C#N)CCC#N (stereo not drawn)	inactive
Nc1cc(Cl)ccc1Cl	inactive
Nc1cccc(Cl)c1	inactive
ClCc1ccccc1	inactive
CCC/C=N/O	inactive
COc1c(C(C)(C)C)cc([N+](=O)[O-])c(C)c1[N+](=O)[O-]	inactive
O=S(=O)(Cl)c1ccccc1	inactive
C=CCOCC1CO1 (stereo not drawn)	inactive
c1ccoc1	inactive
Clc1ccccc1	inactive
ClC(Cl)(Cl)C(Cl)(Cl)Cl	inactive
CCOC(=O)C1OC1(C)c1ccccc1 (stereo not drawn)	inactive
C/C=C/CC#N	inactive
ClC(Cl)C(Cl)Cl	inactive
C=CCCl	inactive
Oc1c(Cl)cccc1Cl	inactive
Brc1cccc(-c2ccccc2)c1	inactive
C=CCO	inactive
OCCCCO	inactive
Nn1cnnc1	inactive

Compound	Potency
BrCCc1ccccc1	inactive
Cc1ccccc1[N+](=O)[O-]	inactive
CCCCOC(=O)c1ccccc1N	inactive
Clc1cc(Cl)c(Cl)c(Cl)c1	inactive
Cc1ccc(N)c(C)c1	inactive
C1CC2OC2CC1C1CO1 (stereo not drawn)	inactive
CN(C)C(=O)Cl	inactive
CC(=O)NNc1ccccc1	inactive
Cc1ccc(N=C=O)cc1N=C=O	inactive
O=C(Cl)OCc1ccccc1	inactive
C=CC(=O)OC	inactive
CCN(CC)N=O	inactive
OCC(Cl)CCl (stereo not drawn)	inactive
CC(C)CON=O	inactive
CC[N+](=O)[O-]	inactive
CC(C)(Cl)[N+](=O)[O-]	inactive
C[N+](=O)[O-]	inactive
CC(C)OC(=O)Cc1ccccc1	inactive
ClCC(Br)CBr (stereo not drawn)	inactive
